Test results as given in PubChem BioAssay (NCI).
Compounds without any hit were thinned out: in the full panel of roughly 79,000, 15% have a hit. A number with no mark means an inactive call. Active and inactive are the calls of the source. Rule as the data show it: active = growth inhibition above about 70%; inactive = the rest.

Assay: NCI Yeast Anticancer Drug Screen. Data for the wt1 strain (AID 149);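 also: 0% = growth of vehicle-treated wt1 cultures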
Conditions: S. cerevisiae wt1 strain (SPY 50644) growth inhibition, hits give high values
Description: Growth inhibition of yeast strains with defined genetic alterations is measured as a screen for potential anti-cancer activity. Selected strains with alterations in DNA damage repair or cell cycle control were exposed to compounds and growth inhibition was measured relative to vehicle treated controls. The strain used in this assay is wt1

SMILES | growth inhibition (at 1.2 µM) | growth inhibition (at 3.7 µM) | growth inhibition (at 11.0 µM) | growth inhibition (at 33.0 µM) | growth inhibition (at 100.0 µM)
CNC(=O)OCc1c(COC(=O)NC)c(-c2ccc(Cl)c(Cl)c2)n2c1SCC2 | -1% | 0% | -1% | -3% | 6%
Cc1sc2ccc3ccccc3c2[n+]1C | -21% | -19% | -24% | -8% | 94% (active)
COc1nc2c(c(=O)n1C)N=C(c1ccccc1)[C@H](C(CC(=O)c1ccccc1)c1ccccc1)C(c1ccccc1)N2 (stereo not given in full) | -27% | -20% | -19% | 6% | 46%
CC(C)C(C)/C=C\C(C)C1CCC2C3=CC=C4CC(O)CCC4(C)C3CCC21C (stereo not given) | 2% | -1% | 0% | -3% | -3%
CN(C)Cc1cc(N=Nc2ccc(Cl)cc2)ccc1OC(=O)c1ccccc1 | 1% | 1% | 3% | 3% | -1%
CCN(CC)CCOc1cc(C)c2cc(Cc3ccccc3)ccc2n1 | 0% | 1% | -1% | 3% | 71% (active)
Oc1[nH]c2ccccc2c1N=NC(=S)N1CCCCC1 | -1% | 0% | 4% | 90% (active) | 98% (active)
COc1ccc(N=CN(C)C)c(C)c1 | -29% | -29% | -32% | 61% | 95% (active)
